From PubChem BioAssay (Tox21)
Inconclusive results are not listed. The source made the active and inactive calls. Unless noted, the call rests on the fitted dose curve; in most records, active means well fitted curve in the direction sought with a large enough effect in the repeat runs; inconclusive means weak or mixed curves; inactive means flat fitted curve, though single readings scatter.

Columns and labels:
[1] = qHTS assay to test for compound auto fluorescence at 535 nm (green) in HEK293 cells (AID 720680)
[2] = qHTS assay to test for compound auto fluorescence at 460 nm (blue) in HEK293 cell free culture (AID 720681)
How it was run: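 Test compounds were pinned into cell-free culture medium (DMEM with 10% FBS) and fluorescence was read directly at Ex/Em 405/460 nm. Signals were expressed as fluorescence equivalents of triamterene, with DMSO vehicle as control.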

[3] = qHTS assay to test for compound auto fluorescence at 535 nm (green) in HEK293 cell free culture (AID 720682)
How it was run: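 No cells present: wells hold DMEM supplemented with 10% FBS, into which compound or vehicle is pinned. Green emission is then recorded (485 nm excitation, 535 nm emission) and scaled to fluorescein.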

[4] = qHTS assay to test for compound auto fluorescence at 590 nm (red) in HEK293 cell free culture (AID 720683)
How it was run: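 Tox21 10K library compounds were pinned into cell-free DMEM with 10% FBS and fluorescence was read at excitation 540 nm. Activity is expressed as Rose Bengal sodium equivalency.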

[5] = qHTS assay to test for compound auto fluorescence at 590 nm (red) in HepG2 cell free culture (AID 720684)
How it was run: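 Red fluorescence (540 nm excitation, 590 nm emission) was measured after compound transfer into cell-free MEM supplemented with 10% FBS. Values are equivalencies against Rose Bengal sodium.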

[6] = qHTS assay to test for compound auto fluorescence at 460 nm (blue) in HepG2 cell free culture (AID 720685)
How it was run: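 Compound (23 nL) or DMSO pinned into cell-free MEM with 10% FBS; blue fluorescence read at 405/460 nm excitation/emission, expressed as auto-fluorescence equivalency to triamterene.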

[7] = qHTS assay to test for compound auto fluorescence at 535 nm (green) in HepG2 cell free culture (AID 720686)
[8] = qHTS assay to test for compound auto fluorescence at 460 nm (blue) in HepG2 cells (AID 720687)
How it was run: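 Cells (2,000/well in MEM with 10% FBS) attached overnight at 37 C, then were exposed to compound or DMSO for 1 hr at 37 C, 5% CO2. Fluorescence read at Ex/Em 405/460 nm, expressed as triamterene-equivalent signal.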

[9] = target: Glucocorticoid receptor (Homo sapiens) (UniProt P04150); assay: qHTS assay to identify small molecule agonists of the glucocorticoid receptor (GR) signaling pathway (AID 720691; active means well fitted activation curve with a large enough effect in the signal ratio in the repeat runs, not every such curve was filed as active; the % refers to the signal ratio)
How it was run: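 Fluorescence intensity from LiveBLAzer B/G FRET substrate (2 h, room temperature) reports beta-lactamase expression driven by the glucocorticoid response element in GR-bla HeLa cells after 18 h compound exposure at 37 C.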

[10] = target: Glucocorticoid receptor (Homo sapiens) (UniProt P04150); assay: qHTS assay to identify small molecule antagonists of the glucocorticoid receptor (GR) signaling pathway (AID 720692; active means well fitted inhibition curve with a large enough effect in the signal ratio in the repeat runs, not every such curve was filed as active; the % refers to the signal ratio)
How it was run: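 HeLa GR-bla cells; cmpd + dex 5 nM final, 18 h 37 C; LiveBLAzer B/G FRET substrate 2 h RT; fluorescence intensity read. Antagonist mode, qHTS.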
On the % scale 0 is the no-effect control and ±100 the full control effect.

Sequence of Glucocorticoid receptor (Homo sapiens) (P04150 whole entry, looked up): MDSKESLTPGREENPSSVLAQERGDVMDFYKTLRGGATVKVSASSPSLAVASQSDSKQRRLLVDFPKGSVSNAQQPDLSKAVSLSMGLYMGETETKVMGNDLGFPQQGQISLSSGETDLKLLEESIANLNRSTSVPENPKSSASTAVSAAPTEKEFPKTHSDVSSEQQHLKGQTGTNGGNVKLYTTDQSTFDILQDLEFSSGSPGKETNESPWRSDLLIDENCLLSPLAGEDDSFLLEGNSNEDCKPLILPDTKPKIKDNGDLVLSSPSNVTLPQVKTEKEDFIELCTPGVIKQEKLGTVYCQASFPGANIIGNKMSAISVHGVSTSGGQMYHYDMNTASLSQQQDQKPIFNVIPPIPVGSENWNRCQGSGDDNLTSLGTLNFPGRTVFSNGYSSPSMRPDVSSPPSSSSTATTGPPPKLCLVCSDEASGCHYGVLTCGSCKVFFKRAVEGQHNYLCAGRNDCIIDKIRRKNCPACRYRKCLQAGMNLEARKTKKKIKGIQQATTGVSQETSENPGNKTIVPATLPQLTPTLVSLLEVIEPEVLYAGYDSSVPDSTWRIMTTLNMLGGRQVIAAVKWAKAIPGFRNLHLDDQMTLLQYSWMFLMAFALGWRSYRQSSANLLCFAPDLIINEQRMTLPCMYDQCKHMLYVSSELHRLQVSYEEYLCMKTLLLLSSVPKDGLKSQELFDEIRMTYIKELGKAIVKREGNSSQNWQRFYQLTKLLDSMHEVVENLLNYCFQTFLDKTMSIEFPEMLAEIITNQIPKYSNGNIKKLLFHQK

Nc1ccc(S(=O)(=O)NC(=O)c2ccccc2)cc1
inactive: fluorescence, % of fluorescein [1] -0.0049% [at 18.6 µM] | fluorescence, % of fluorescent control [2] -0.0169% [at 18.6 µM] | activity change [3] 0.0575% [at 18.6 µM] | fluorescence, % of fluorescent control [4] -0.201% [at 18.6 µM] | fluorescence, % of Rose Bengal [5] -0.0804% [at 18.6 µM] | fluorescence, % of fluorescent control [6] -0.0907% [at 18.6 µM] | fluorescence, % of fluorescein control [7] -0.0092% [at 18.6 µM] | fluorescence, % of fluorescent control [8] -0.0228% [at 18.6 µM] | Potency [9] | outcome [10]

CCOc1ccc(NC(=O)OC(C)C)cc1OCC
inactive: outcome [1] | outcome [2] | outcome [3] | outcome [4] | outcome [5] | outcome [6] | outcome [7] | outcome [8] | Potency [9] | outcome [10]

CC(C)(C)c1ccc(C=O)cc1
inactive: outcome [1] | outcome [2] | outcome [3] | outcome [4] | outcome [5] | outcome [6] | outcome [7] | Potency [9]

C=CCCCCCCCCCCC
inactive: fluorescence, % of fluorescein [1] 0.0165% [at 3.72 µM] | fluorescence, % of fluorescent control [2] -0.158% [at 3.72 µM] | activity change [3] 0.0052% [at 3.72 µM] | fluorescence, % of fluorescent control [4] -0.0144% [at 3.72 µM] | fluorescence, % of Rose Bengal [5] 0.0242% [at 3.72 µM] | fluorescence, % of fluorescent control [6] 0.0228% [at 3.72 µM] | fluorescence, % of fluorescein control [7] 0.0296% [at 3.72 µM] | fluorescence, % of fluorescent control [8] -0.017% [at 3.72 µM] | activation [9] -0.645% [at 6.9 µM] | activity change, negative = inhibition [10] -6.37% [at 7.04 µM]

C=CCOCC(O)CCl (stereo unspecified)
inactive: outcome [1] | outcome [2] | outcome [3] | outcome [4] | outcome [5] | outcome [6] | outcome [7] | outcome [8] | Potency [9] | outcome [10]

CCN(Cc1cccc(S(=O)(=O)O)c1)c1ccccc1
inactive: outcome [1] | outcome [2] | outcome [3] | outcome [4] | outcome [5] | outcome [6] | outcome [7] | outcome [8] | Potency [9] | outcome [10]

CCCCC(CC)COC(=O)c1ccccc1 (stereo unspecified)
inactive: outcome [1] | outcome [2] | outcome [3] | outcome [4] | outcome [5] | outcome [6] | outcome [7] | Potency [9] | outcome [10]

CN[C@@H]1[C@H](O)[C@H](NC)[C@H]2O[C@@]3(O)C(=O)C[C@@H](C)O[C@H]3O[C@@H]2[C@H]1O
inactive: fluorescence, % of fluorescein [1] 0.0714% [at 18.6 µM] | fluorescence, % of fluorescent control [2] 0.0087% [at 18.6 µM] | activity change [3] 0.0093% [at 18.6 µM] | fluorescence, % of fluorescent control [4] 0.386% [at 18.6 µM] | fluorescence, % of Rose Bengal [5] 0.555% [at 18.6 µM] | fluorescence, % of fluorescent control [6] 0.0605% [at 18.6 µM] | fluorescence, % of fluorescein control [7] 0.0131% [at 18.6 µM] | fluorescence, % of fluorescent control [8] 0.0309% [at 18.6 µM] | Potency [9] | outcome [10]

Nc1cc(S(=O)(=O)O)ccc1S(=O)(=O)O
inactive: outcome [1] | outcome [2] | outcome [3] | outcome [4] | outcome [5] | outcome [6] | outcome [7] | outcome [8] | Potency [9] | outcome [10]

Cc1nc(C)nc(N2C[C@@H](C)N(c3ccnc([C@@H](C)O)n3)[C@@H](C)C2)n1
inactive: outcome [1] | outcome [2] | outcome [3] | outcome [4] | outcome [5] | outcome [6] | outcome [7] | outcome [8] | Potency [9] | outcome [10]

NS(=O)(=O)c1cc2c(cc1Cl)NC(CC1CCCC1)NS2(=O)=O (stereo unspecified)
inactive: fluorescence, % of fluorescein [1] 0.0502% [at 18.6 µM] | fluorescence, % of fluorescent control [2] -0.0459% [at 18.6 µM] | activity change [3] 0.104% [at 18.6 µM] | fluorescence, % of fluorescent control [4] -0.0938% [at 18.6 µM] | fluorescence, % of Rose Bengal [5] 0.409% [at 18.6 µM] | fluorescence, % of fluorescent control [6] -0.0354% [at 18.6 µM] | fluorescence, % of fluorescein control [7] -0.0012% [at 18.6 µM] | Potency [9]

CC(=O)c1ccc(OCC(=O)N2CCCCC2)cc1
inactive: outcome [1] | outcome [2] | outcome [3] | outcome [4] | outcome [5] | outcome [6] | outcome [7] | outcome [8] | Potency [9] | outcome [10]

CC1(N)CCC(C(C)(C)N)CC1 (stereo unspecified)
inactive: outcome [1] | outcome [2] | outcome [3] | outcome [4] | outcome [5] | outcome [6] | outcome [7] | outcome [8] | Potency [9] | outcome [10]

COc1ccc(NS(=O)(=O)c2ccc(N)cc2)nn1
inactive: fluorescence, % of fluorescein [1] -0.0152% [at 18.6 µM] | fluorescence, % of fluorescent control [2] 0.201% [at 18.6 µM] | activity change [3] -0.0484% [at 18.6 µM] | fluorescence, % of fluorescent control [4] -0.041% [at 18.6 µM] | fluorescence, % of Rose Bengal [5] -0.359% [at 18.6 µM] | fluorescence, % of fluorescent control [6] -0.109% [at 18.6 µM] | fluorescence, % of fluorescein control [7] -0.0862% [at 18.6 µM] | fluorescence, % of fluorescent control [8] 0.0805% [at 18.6 µM] | Potency [9] | outcome [10]

C=CCOc1c(Br)cc(Br)cc1Br
inactive: outcome [1] | outcome [2] | outcome [3] | outcome [4] | outcome [5] | outcome [6] | outcome [7] | Potency [9]

O=C(O)CCNC(=O)c1ccccc1
inactive: outcome [1] | outcome [2] | outcome [3] | outcome [4] | outcome [5] | outcome [6] | outcome [7] | outcome [8] | Potency [9] | outcome [10]

NC(=O)NNC(N)=O
inactive: outcome [1] | outcome [2] | outcome [3] | outcome [4] | outcome [5] | outcome [6] | outcome [7] | outcome [8] | Potency [9] | outcome [10]

CC(Cl)COP(=O)(OCC(C)Cl)OCC(C)Cl (stereo unspecified)
inactive: outcome [1] | outcome [2] | outcome [3] | outcome [4] | outcome [5] | outcome [6] | outcome [7] | Potency [9]

CCCCCCCCCOCC1CO1 (stereo unspecified)
inactive: outcome [1] | outcome [2] | outcome [3] | outcome [4] | outcome [5] | outcome [6] | outcome [7] | outcome [8] | Potency [9] | outcome [10]

C/C=C(\C)C(=O)OCC/C=C\CC
inactive: outcome [1] | outcome [2] | outcome [3] | outcome [4] | outcome [5] | outcome [6] | outcome [7] | outcome [8] | Potency [9] | outcome [10]

CCOC(=O)OCC/C(SC(=O)OCC)=C(\C)N(C=O)Cc1cnc(C)nc1N
inactive: outcome [1] | outcome [2] | outcome [3] | outcome [4] | outcome [5] | outcome [6] | outcome [7] | outcome [8] | Potency [9] | outcome [10]
